From PubChem BioAssay (NCATS) come the findings set out here.

Test [1] has as its target Peroxisome proliferator-activated receptor delta (Homo sapiens) (UniProt Q03181). The experiment in a line: qHTS assay for small molecule agonists of peroxisome proliferator-activated receptor delta signaling (AID 588534).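 Also: 0% = DMSO basal wells and 100% = positive control agonist at 10 µM.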 Summed up:
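Cells carrying a PPAR-delta beta-lactamase reporter were treated with compounds for 18 h at 37 °C in agonist mode. CCF4 fluorescence was read after 2 h; EC50 and efficacy from Hill fits.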
On the technique in general: In qHTS, concentration-response curves come from the screen itself.

Test [2] in a line: qHTS assay for small molecule antagonists of peroxisome proliferator-activated receptor delta signaling (AID 588535; active = well fitted inhibition curve with a large enough effect in the signal ratio, with a control signal flat, not every such curve was filed as active; the % refers to the signal ratio;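 as to max response: cells co-treated with a PPAR-delta agonist as stimulator during compound exposure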). The note with it: HEK293T PPARd-UAS-bla, beta-lactamase FRET ratio, 18 h; 460 nm channel. Summed up: (§1)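 HEK293T PPAR-delta-UAS-bla cells, 4000/well, 2% charcoal/dextran FBS; 5 h 37 C; cpd titration; 18 h 37 C; CCF4 2 h RT; FI 460/530 nm; Hill fit → IC50, efficacy.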

Test [3] deals with Peroxisome proliferator-activated receptor delta (Homo sapiens) (UniProt Q03181). Described as above. Summed up: as §1
In test [4] the target is Retinoic acid receptor RXR-alpha (Homo sapiens) (UniProt P19793). The test can be described thus: qHTS assay for small molecule agonists of retinoid X receptor alpha signaling (AID 588544).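 Also: 0% = DMSO basal wells and 100% = reference agonist.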
The target in test [5] is Thyroid hormone receptor beta (Homo sapiens) (UniProt P10828). The test can be described thus: qHTS assay for small molecule agonists of thyroid hormone receptor beta signaling (AID 588545).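 Also: 0% = DMSO only and 100% = 10 nM T3.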 Summed up:
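Beta-lactamase reporter activity under TR response element control is measured in HEK 293 cells after 18 hrs compound exposure. Signal is ratiometric CCF4 fluorescence, 460/530 nm.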

The nature of test [6]: qHTS assay for small molecule activators of the p53 signaling pathway (AID 651743; active = well fitted activation curve with a large enough effect in the signal ratio, not every such curve was filed as active; the % refers to the signal ratio; also: potency is read from the fitted curve at half-maximal effect; as to activation: series mostly up to about 92 µM; % of control where 0% means no effect). The settings on record: HCT-116 p53RE-bla, beta-lactamase FRET ratio, 16 h; activation: stronger effect = higher value. Summed up:
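Read-out is fluorescence intensity from the LiveBLAzer B/G FRET substrate, added for 2 hours at room temperature after HCT-116 p53RE-bla cells had been incubated with compounds for 16 hours at 37 C.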

Test [7] is described as follows: qHTS assay for environmental chemicals that activate the Aryl hydrocarbon Receptor (AhR) signaling pathway (AID 651777; active = well fitted curve in the direction sought with a large enough effect; an effect the other way counts as inactive or inconclusive; also: % of control where 0% means no effect; nearly all actives have a fitted effect of over 15% in size). The settings on record: 1A2-DRE human hepatoma cells, luciferase, 24 h; activation: stronger effect = higher value. Summed up:
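Luminescence (One-Glo, 30 min, room temperature) reports AhR-driven luciferase in stably transfected human hepatoma cells bearing DRE and CYP1A2 promoter. Cells (1,200/well) were treated with compound for 24 hr at 37 C in qHTS format.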

The target in test [8] is Peroxisome proliferator-activated receptor alpha (Homo sapiens) (UniProt Q07869). The test can be described thus: qHTS assay for small molecule agonists of the peroxisome proliferator-activated receptor alpha (PPARalpha) signaling pathway (AID 651778; active = well fitted curve in the direction sought with a large enough effect; an effect the other way counts as inactive or inconclusive; also: potency is read from the fitted curve at half-maximal effect; as to max response: % of control where 0% means no effect). The note with it: PathHunter PPARalpha complementation, chemiluminescence, 6 h; max response: stronger effect = higher value. Summed up: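 Chemiluminescence from complemented enzyme reported PPARalpha activation in cells after 6 hr of compound treatment at 37 C. The detection reagent was incubated for 60 min at room temperature, and compounds were scored as agonists.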

Test [9] can be described thus: qHTS assay for small molecule agonists of the antioxidant response element (ARE) signaling pathway measured by Nrf2-dependant transcriptional activity (AID 720636; active = well fitted curve in the direction sought with a large enough effect in the repeat runs; an effect the other way counts as inactive or inconclusive; also: % of control where 0% means no effect). Summed up:
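Nrf2-dependent transcription read as ONE-Glo luciferase signal from ARE-luc HepG2 reporter cells after 16 hr compound treatment at 37 C, 5% CO2, in assay medium with 1% dialyzed FBS.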

The nature of test [10]: qHTS assay for small molecule agonists of the antioxidant response element (ARE) signaling pathway measured by Nrf2-dependant transcriptional activity - cell viability counter screen (AID 720653; active = well fitted curve in the direction sought with a large enough effect in the repeat runs; an effect the other way counts as inactive or inconclusive; also: % is scaled to controls: 0 for no effect and ±100 for the full control effect). The settings on record: ARE-bla HepG2 viability, CellTiter-Glo ATP luminescence, 16 h; max response: stronger effect = lower value. Summed up: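 Cytotoxicity counter screen: intracellular ATP quantified by CellTiter-Glo luminescence in the same ARE-bla HepG2 plates, after 16 h compound exposure and a 2 h beta-lactamase substrate step.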

A short description of test [11]: qHTS assay for cell viability of HEK293 cells (AID 743288; active = well fitted curve in the direction sought with a large enough effect; an effect the other way counts as inactive or inconclusive; also: % is scaled to controls: 0 for no effect and ±100 for the full control effect; nearly all actives have a fitted effect of over 50% in size). The note with it: ATP luminescence (CellTiter-Glo), 18 h; max response: stronger effect = lower value. Summed up:
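HEK293 parental, 2,000 cells/well; ≥5 h pre-incubation 37 C; pintool compound addition; 18 h, 37 C; CellTiter-Glo 30 min RT; luminescence read.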

Test [12] is described as follows: qHTS assay for cell viability of the p53RE-bla HCT-116 cell line (AID 743292; active = well fitted curve in the direction sought with a large enough effect; an effect the other way counts as inactive or inconclusive; also: % is scaled to controls: 0 for no effect and ±100 for the full control effect; nearly all actives have a fitted effect of over 55% in size). Summed up:
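ATP-based luminescent viability (CellTiter-Glo, 30 min RT) after 16 h compound treatment at 37 C of p53RE-bla HCT-116 cells, seeded at 4,000 cells/well and rested 5 h before dosing.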

Test [13] deals with Vitamin D3 receptor (Homo sapiens) (UniProt P11473). The test can be described thus: qHTS assay for small molecule agonists of vitamin D receptor signaling (AID 588543).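 Also: 0% = DMSO basal and 100% = reference agonist control.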 Summed up: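 Reporter cells (HEK293T, VDR-UAS-bla) were seeded in medium with 2% charcoal-stripped serum and incubated 5 h, then compounds in concentration series were added for 16 h at 37 °C. Stimulation was scaled between DMSO basal and 50 nM 1α,25-dihydroxyvitamin D3.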

The nature of test [14]: qHTS assay for small molecule antagonists of retinoid X receptor alpha signaling (AID 588546; active = well fitted inhibition curve with a large enough effect in the signal ratio, with a control signal flat, not every such curve was filed as active; the % refers to the signal ratio;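 also: cells stimulated with 9-cis-retinoic acid as agonist; % is scaled to controls: 0 for no effect and ±100 for the full control effect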). The settings on record: HEK293T RXRa-UAS-bla, beta-lactamase ratio, antagonist mode; measured here: W530 green channel, cytotoxicity proxy. Summed up:
(§2)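 Beta-lactamase reporter inhibition, read as CCF4 fluorescence ratio (ex 405, em 460/530 nm) after 2 h at RT. HEK293T UAS-bla cells, 2500/well, were stimulated with 9-cis-RA at 500 or 100 nM final alongside test compound for 18 h at 37 C.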

Test [15] deals with Retinoic acid receptor RXR-alpha (Homo sapiens) (UniProt P19793). Described as above. The note with it: HEK293T RXRa-UAS-bla, beta-lactamase ratio, antagonist mode. Summed up:
as §2

Test [16] deals with Thyroid hormone receptor beta (Homo sapiens) (UniProt P10828). The experiment in a line: qHTS assay for small molecule antagonists of thyroid hormone receptor beta signaling (AID 588547; active = well fitted inhibition curve with a large enough effect in the signal ratio, with a control signal flat, not every such curve was filed as active; the % refers to the signal ratio;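 also: cells stimulated with 0.4 nM T3 agonist during compound exposure; series mostly up to about 77 µM; % is scaled to controls: 0 for no effect and ±100 for the full control effect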). The note with it: TR-UAS-bla HEK293, beta-lactamase ratio, antagonist mode, 18 h. Summed up: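 Inhibition of T3-driven (0.4nM final) beta-lactamase reporter activity was measured over 0.59 nM to 92 uM compound after 18 h at 37 C. The cells were GripTite HEK293 TR-UAS-bla in charcoal/dextran-stripped serum, with CCF4 ratio read-out and IC50 from Hill fits.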

A short description of test [17]: qHTS assay for small molecule agonists of the antioxidant response element (ARE) signaling pathway (AID 651741; active = well fitted activation curve with a large enough effect in the signal ratio; the % refers to the signal ratio; also: potency is read from the fitted curve at half-maximal effect; as to activation: % of control where 0% means no effect). Summed up: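 Quantitative HTS in HepG2 cells stably expressing an ARE-beta-lactamase reporter; 16 h compound exposure at 37 C, followed by 2 h room-temperature incubation with LiveBLAzer B/G FRET substrate and fluorescence measurement.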
In test [18] the target is Nuclear receptor subfamily 1 group I member 2 (Rattus norvegicus) (UniProt Q9R1A7). The test can be described thus: qHTS assay for small molecule activators of the rat pregnane X receptor (rPXR) signaling pathway (AID 651751; call rule not given here; also: 0% is about no effect). The note with it: rPXR reporter cells, luciferase (One-Glo), 24 h.
Test [19] deals with Bile acid receptor (Homo sapiens) (UniProt Q96RI1). The experiment in a line: qHTS assay for small molecule antagonists of farnesoid X receptor signaling (AID 588526). Also: % is scaled to controls: 0 for no effect and ±100 for the full control effect. Summed up:
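Beta-lactamase reporter antagonist mode: HEK293T FXR-UAS-bla cells, titrated compound, CDCA stimulation, 16 h 37 C, CCF4 dye 2 h RT. Data normalized to CDCA 50 uM and DMSO; Hill-fit IC50.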

Test [20] has the same target. The experiment in a line: qHTS assay for small molecule agonists of farnesoid X receptor signaling (AID 588527).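 Also: series mostly up to about 77 µM; 0% = vehicle basal and 100% = reference agonist.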 The settings on record: HEK293T FXR-UAS-bla, beta-lactamase ratio, 16 h; activation: stronger effect = higher value. Summed up: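 Quantitative HTS used FXR-UAS-bla HEK293T cells with 16 h compound incubation at 37 C. EC50 values came from concentration-response curves normalized to chenodeoxycholic acid.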

Records with an inconclusive call do not appear. The source made the active and inactive calls. Unless noted, calls follow the shape of the full dose curve.

Chain of Bile acid receptor (Homo sapiens) (Q96RI1 whole entry, looked up): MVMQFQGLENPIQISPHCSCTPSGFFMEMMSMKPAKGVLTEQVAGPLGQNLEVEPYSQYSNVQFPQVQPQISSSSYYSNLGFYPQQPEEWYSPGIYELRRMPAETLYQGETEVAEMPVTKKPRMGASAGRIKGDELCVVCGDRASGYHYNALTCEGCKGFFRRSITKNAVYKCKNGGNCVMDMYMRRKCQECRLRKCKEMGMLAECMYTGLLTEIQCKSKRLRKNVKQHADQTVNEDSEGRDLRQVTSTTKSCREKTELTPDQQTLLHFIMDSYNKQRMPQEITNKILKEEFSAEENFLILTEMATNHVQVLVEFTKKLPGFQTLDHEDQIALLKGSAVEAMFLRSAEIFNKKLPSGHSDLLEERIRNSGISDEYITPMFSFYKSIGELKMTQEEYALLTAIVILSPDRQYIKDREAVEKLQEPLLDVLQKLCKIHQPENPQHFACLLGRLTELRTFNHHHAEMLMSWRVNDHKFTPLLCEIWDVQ
Chain of Peroxisome proliferator-activated receptor alpha (Homo sapiens) (Q07869 whole entry, looked up): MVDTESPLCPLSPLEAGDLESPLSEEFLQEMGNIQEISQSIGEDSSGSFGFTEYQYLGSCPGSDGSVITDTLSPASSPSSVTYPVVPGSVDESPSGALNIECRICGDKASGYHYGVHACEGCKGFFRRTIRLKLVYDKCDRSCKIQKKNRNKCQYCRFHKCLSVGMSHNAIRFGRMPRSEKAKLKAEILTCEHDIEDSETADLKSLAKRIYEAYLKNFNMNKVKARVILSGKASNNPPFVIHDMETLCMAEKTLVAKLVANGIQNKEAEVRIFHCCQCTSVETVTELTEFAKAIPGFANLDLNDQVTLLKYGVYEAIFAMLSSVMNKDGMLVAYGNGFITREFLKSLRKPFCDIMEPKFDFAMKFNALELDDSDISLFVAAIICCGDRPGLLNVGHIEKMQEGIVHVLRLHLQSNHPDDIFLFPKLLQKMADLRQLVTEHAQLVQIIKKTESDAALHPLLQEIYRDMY
Chain of Nuclear receptor subfamily 1 group I member 2 (Rattus norvegicus) (Q9R1A7 whole entry, looked up): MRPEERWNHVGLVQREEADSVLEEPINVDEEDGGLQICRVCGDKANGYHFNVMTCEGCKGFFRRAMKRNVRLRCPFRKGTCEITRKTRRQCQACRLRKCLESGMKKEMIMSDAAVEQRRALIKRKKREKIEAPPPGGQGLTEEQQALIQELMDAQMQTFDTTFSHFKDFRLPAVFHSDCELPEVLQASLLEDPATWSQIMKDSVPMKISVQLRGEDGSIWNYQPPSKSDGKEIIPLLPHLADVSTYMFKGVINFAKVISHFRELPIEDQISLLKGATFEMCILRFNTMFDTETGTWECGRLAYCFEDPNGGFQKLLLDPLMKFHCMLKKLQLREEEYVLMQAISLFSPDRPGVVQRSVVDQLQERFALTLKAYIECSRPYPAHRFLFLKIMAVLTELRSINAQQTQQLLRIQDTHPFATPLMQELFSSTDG
Chain of Peroxisome proliferator-activated receptor delta (Homo sapiens) (Q03181 whole entry, looked up): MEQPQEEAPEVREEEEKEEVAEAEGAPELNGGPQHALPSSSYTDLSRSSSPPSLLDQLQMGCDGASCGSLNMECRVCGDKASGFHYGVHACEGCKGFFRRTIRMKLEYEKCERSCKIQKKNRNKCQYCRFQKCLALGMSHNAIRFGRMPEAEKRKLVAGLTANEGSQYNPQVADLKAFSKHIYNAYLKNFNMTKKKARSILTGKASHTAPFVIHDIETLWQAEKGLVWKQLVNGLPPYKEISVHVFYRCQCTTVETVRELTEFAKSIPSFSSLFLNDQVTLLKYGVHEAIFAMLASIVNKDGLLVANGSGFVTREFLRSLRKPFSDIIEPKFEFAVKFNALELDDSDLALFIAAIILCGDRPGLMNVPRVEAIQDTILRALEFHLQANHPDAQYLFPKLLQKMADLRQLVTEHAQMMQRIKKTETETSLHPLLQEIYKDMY
Chain of Thyroid hormone receptor beta (Homo sapiens) (P10828 whole entry, looked up): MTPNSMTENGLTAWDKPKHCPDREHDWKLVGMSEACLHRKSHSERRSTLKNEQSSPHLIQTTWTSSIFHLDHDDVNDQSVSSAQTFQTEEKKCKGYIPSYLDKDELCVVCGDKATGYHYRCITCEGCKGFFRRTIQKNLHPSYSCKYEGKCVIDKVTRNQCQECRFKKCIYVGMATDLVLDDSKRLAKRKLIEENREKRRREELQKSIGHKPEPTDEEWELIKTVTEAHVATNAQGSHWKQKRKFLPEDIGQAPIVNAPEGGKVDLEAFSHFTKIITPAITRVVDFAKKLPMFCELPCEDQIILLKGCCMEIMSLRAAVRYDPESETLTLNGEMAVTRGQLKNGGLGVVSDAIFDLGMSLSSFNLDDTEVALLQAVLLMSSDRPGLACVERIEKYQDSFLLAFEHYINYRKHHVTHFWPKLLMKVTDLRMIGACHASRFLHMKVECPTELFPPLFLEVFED
Chain of Vitamin D3 receptor (Homo sapiens) (P11473 whole entry, looked up): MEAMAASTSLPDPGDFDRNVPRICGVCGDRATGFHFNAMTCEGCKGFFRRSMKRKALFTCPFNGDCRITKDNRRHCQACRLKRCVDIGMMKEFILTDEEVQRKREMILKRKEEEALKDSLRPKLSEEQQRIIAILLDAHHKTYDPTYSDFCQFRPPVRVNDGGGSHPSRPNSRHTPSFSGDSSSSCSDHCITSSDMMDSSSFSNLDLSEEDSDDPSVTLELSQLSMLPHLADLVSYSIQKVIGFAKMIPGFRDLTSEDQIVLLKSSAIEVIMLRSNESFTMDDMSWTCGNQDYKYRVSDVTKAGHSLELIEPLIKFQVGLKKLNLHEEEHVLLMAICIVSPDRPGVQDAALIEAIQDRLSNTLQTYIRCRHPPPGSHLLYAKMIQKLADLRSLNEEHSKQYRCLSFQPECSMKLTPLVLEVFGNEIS
Chain of Retinoic acid receptor RXR-alpha (Homo sapiens) (P19793 whole entry, looked up): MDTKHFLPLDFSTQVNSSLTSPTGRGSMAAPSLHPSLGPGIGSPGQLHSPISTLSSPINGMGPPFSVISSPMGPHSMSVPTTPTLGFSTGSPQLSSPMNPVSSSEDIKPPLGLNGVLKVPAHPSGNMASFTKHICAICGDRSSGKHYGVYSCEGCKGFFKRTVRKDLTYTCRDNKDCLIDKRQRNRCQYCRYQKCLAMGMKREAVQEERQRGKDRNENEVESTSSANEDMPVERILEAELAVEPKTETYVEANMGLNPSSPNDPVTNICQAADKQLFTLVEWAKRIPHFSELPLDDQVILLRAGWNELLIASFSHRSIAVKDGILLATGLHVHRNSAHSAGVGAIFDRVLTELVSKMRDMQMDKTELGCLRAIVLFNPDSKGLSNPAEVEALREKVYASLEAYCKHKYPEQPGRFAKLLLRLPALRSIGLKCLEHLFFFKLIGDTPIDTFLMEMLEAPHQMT

On to `CC1(C)[C@H](C(=O)O[C@H](C#N)c2cccc(Oc3ccccc3)c2)[C@@H]1C=C(Br)Br`, for which the call in [1] was inactive. The max response in test [2] is 6.87%; in [8], -0.333% (inactive); in test [10] it was -10.6% (inactive); in [11], -19% (inactive). The Potency entry in test [3], in test [4], in [5], in test [9] and in test [12] was “inactive” throughout. The activation in [6] was 3.18% (inactive); in [7] it was -1.98% (inactive).

As for `COC(=O)c1c(C(F)F)nc(C(F)(F)F)c(C2=NCCS2)c1CC(C)C`, the compound was called inactive in test [1] and in test [13]. Further, the max response in test [2] is -95%; in test [14], -11.1%; in test [15], -17.3% (inactive); in test [8] it was -1.35% (inactive); in test [10], 1.66% (inactive); in test [11], -8.01% (inactive). The Potency result in test [3], in test [5], in test [9] and in test [12] was “inactive” in each case. Besides, the activity change % (negative = inhibition) in test [16] is -8.88% (inactive). For the same compound, the results for the activation in test [6] and in test [7] were 6.04% (inactive) and 2.1% (inactive), respectively.

In the case of `c1ccc2c(c1)[nH]c1ccccc12`, the compound was called inactive in [1]. In test [9], the Potency result was “inactive”.

For `N#Cc1cc(I)c(O)c(I)c1`, the compound was called inactive in test [1] and in test [13]. Moreover, the max response in test [2] is 43.3%; in test [14] it was 0.0011%; in [15] it was -13.5% (inactive); in test [10], -6.44% (inactive); in [11], -4.72% (inactive); in test [18], -7.71% (inactive). The Potency result in test [3], in [4], in test [5], in test [9] and in test [12] was “inactive” each time. Further, the Potency in test [17] was 30.6 µM (active); in test [6], 44.7 µM (active); in [8], 15.8 µM (active). Further, the activation in test [7] is -1.69% (inactive).

As to `COc1cc(OC)nc(NC(=O)NS(=O)(=O)c2cc(NC=O)ccc2C(=O)N(C)C)n1`, the Potency result in test [19], in [3], in test [4] and in test [5] was “inactive” throughout. Further, the figures for the activation in test [20], in test [6] and in test [7] were -1.24% (inactive), -3.45% (inactive) and -3.78% (inactive), respectively. For the same compound, the max response in test [2] is -27.4%; in test [14], -2.91%; in test [15], 14.5% (inactive); in test [8], -4.09% (inactive); in test [10], 11% (inactive); in test [11], -24.7% (inactive). For the same compound, in test [18], the max response was -9.56% (inactive). In [13], the compound was classed as inactive. Moreover, in [16], the activity change % (negative = inhibition) was -8.65% (inactive).

As for `COc1ccc(/C(=C/C(=O)N2CCOCC2)c2ccc(Cl)cc2)cc1OC`, the results for the activation in test [20], in test [6] and in [7] were -0.563% (inactive), -3.46% (inactive) and -0.517% (inactive), respectively. For the same compound, the compound was called inactive in [13]. Moreover, the Potency entry in [4], in test [17], in test [9] and in [12] was “inactive” each time. Also, the max response is 24.3% in test [14]; -50.8% (inactive) in [15]; 0.316% (inactive) in test [8]; -2.69% (inactive) in test [10]; -14.1% (inactive) in test [11]; 8.84% (inactive) in test [18].

For `CCOc1cc(C(C)(C)C)ccc1C1COC(c2c(F)cccc2F)=N1` (stereo not given), the compound was called inactive in [1] and in test [13]. In addition, the max response in [2] is -21.7%; in test [8] it was 6.72% (inactive); in test [10] it was -8.55% (inactive); in test [11], -20% (inactive). Moreover, the Potency entry in [3] and in test [5] was “inactive” each time. The activity change % (negative = inhibition) in test [16] is -28.7% (inactive). Besides, the activation in [7] was 6.58% (inactive).

With `CSc1nc(NC(C)C)nc(NC(C)C)n1`, the outcome in [13] was inactive. For the same compound, the Potency result in test [5] and in test [9] was “inactive” throughout. Further, in [16], the activity change % (negative = inhibition) was -0.16% (inactive). The activation in test [6] is -3.76% (inactive); in [7], -2.16% (inactive). The max response in test [8] is 8.44% (inactive); in test [10], 9.37% (inactive); in test [11] it was 2.18% (inactive).
